A short description of experiment [1]: NCI Yeast Anticancer Drug Screen. Data for the rad50 strain (AID 155).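 Note: 0% = growth of vehicle-only cultures of the same strain.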 Particulars: S. cerevisiae rad50 strain growth inhibition, stronger effect = higher value. In outline: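 Genetically altered yeast (DNA repair pathway); compound treatment; growth inhibition vs vehicle ctrl.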
The nature of experiment [2]: NCI Yeast Anticancer Drug Screen. Data for the mec2-1 strain (AID 157). Particulars: S. cerevisiae mec2-1 strain, stronger effect = higher value. In short, it runs like this: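 Yeast mec2-1 mutant treated with compound. Readout: growth inhibition vs vehicle controls.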
Experiment [3] can be described thus: NCI Yeast Anticancer Drug Screen. Data for the sgs1 mgt1 strain (AID 161).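 Note: 0% = growth of cultures given vehicle only.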 Particulars: S. cerevisiae sgs1 mgt1 strain, stronger effect = higher value. In outline: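 Test agents were incubated with a DNA-repair-mutant yeast strain. Growth was then read and compared against vehicle-treated controls.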
Experiment [4] is described as follows: NCI Yeast Anticancer Drug Screen. Data for the cln2 rad14 strain (AID 165).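 Note: 0% = growth equal to vehicle treated cultures.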 Particulars: S. cerevisiae cln2 rad14 strain, stronger effect = higher value. In short, it runs like this: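 cln2 rad14 yeast strain; compound exposure; growth inhibition read vs vehicle controls.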
Experiment [5] can be described thus: NCI Yeast Anticancer Drug Screen. Data for the bub3 strain (AID 167). Particulars: S. cerevisiae bub3 mutant strain, stronger effect = higher value. In short, it runs like this:
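Yeast carrying a defined mutation is treated with each compound, and growth is compared with that of vehicle-exposed cells to give inhibition.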

Experiment [6] can be described thus: NCI Yeast Anticancer Drug Screen. Data for the mlh1 rad18 strain (AID 175). The conditions noted are these: S. cerevisiae mlh1 rad18 strain growth inhibition, stronger effect = higher value. In outline:
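Yeast w/ defined DNA-repair lesions; compound exposure; growth vs vehicle controls → % inhibition.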

Setting [7] is: at 5.0 µM (retest, dose inferred, filed as 0.5).
Setting [8] is: at 50.0 µM (retest, dose inferred, filed as 5.0).

This is part of a sample that, as a whole, favours compounds with a hit. Of some 79,000 tested, about 15% had one in any assay. A number with no mark means an inactive call. The source made the active and inactive calls. Cut-off read from the data, not from the text of the source: active = growth inhibition above about 70%; inactive = the rest.

In the case of `OC(C/C(=N\N=C(/CC(O)(C(F)(F)F)C(F)(F)F)c1ccccc1)c1ccccc1)(C(F)(F)F)C(F)(F)F`, the growth inhibition in experiment [1] (setting [7]) was -2%; in experiment [1] (setting [8]) it was 2%; in experiment [1] (at 50.0 µM), 62.6%; in experiment [2] (setting [7]), -6%; in experiment [2] (setting [8]), -11%; in experiment [2] (at 50.0 µM), 51%. The growth inhibition in experiment [3] (setting [7]) is -7%; in experiment [3] (setting [8]), -17%; in experiment [3] (at 50.0 µM), 50.9%; in experiment [4] (setting [7]), 6%; in experiment [4] (setting [8]), 12%; in experiment [4] (at 50.0 µM) it was 62.1%. The growth inhibition is 1% in experiment [5] (setting [7]); -5% in experiment [5] (setting [8]); 69% in experiment [5] (at 50.0 µM); -8% in experiment [6] (setting [7]); 3% in experiment [6] (setting [8]); 71.1% (active) in experiment [6] (at 50.0 µM).
Consider `O=[N+]([O-])c1nccn1CCCNCCCn1ccnc1[N+](=O)[O-]`, for which the growth inhibition was 27% in experiment [1] (setting [7]); 28% in experiment [1] (setting [8]); 0.45% in experiment [1] (at 50.0 µM); 0% in experiment [2] (setting [7]); -2% in experiment [2] (setting [8]); 1.2% in experiment [2] (at 50.0 µM). For the same molecule, the growth inhibition in experiment [3] (setting [7]) was 15%; in experiment [3] (setting [8]), 26%; in experiment [3] (at 50.0 µM) it was -6.7%; in experiment [4] (setting [7]) it was 24%; in experiment [4] (setting [8]), 17%; in experiment [4] (at 50.0 µM), -20.1%. Besides, the growth inhibition was 8% in experiment [5] (setting [7]); 14% in experiment [5] (setting [8]); -14.9% in experiment [5] (at 50.0 µM); 24% in experiment [6] (setting [7]); 20% in experiment [6] (setting [8]); 21.1% in experiment [6] (at 50.0 µM).
For `CCOC(=O)C(C(=O)OCC)c1ccc([N+](=O)[O-])o1`, the growth inhibition in experiment [1] (setting [7]) is 14%; in experiment [1] (setting [8]), 82% (active); in experiment [1] (at 50.0 µM) it was 86% (active); in experiment [2] (setting [7]), -15%; in experiment [2] (setting [8]), 96% (active); in experiment [2] (at 50.0 µM) it was 86.4% (active). In addition, the growth inhibition in experiment [3] (setting [7]) was 8%; in experiment [3] (setting [8]) it was 89% (active); in experiment [3] (at 50.0 µM), 89.2% (active); in experiment [4] (setting [7]), 6%; in experiment [4] (setting [8]), 79% (active); in experiment [4] (at 50.0 µM) it was 81.9% (active). Moreover, the growth inhibition in experiment [5] (setting [7]) was 0%; in experiment [5] (setting [8]) it was 94% (active); in experiment [5] (at 50.0 µM), 87.9% (active); in experiment [6] (setting [7]), 3%; in experiment [6] (setting [8]) it was 96% (active); in experiment [6] (at 50.0 µM), 82.2% (active).
Take `COc1cc(C2c3cc4c(cc3[C@@H](Nc3cccc(O)c3)C3COC(=O)[C@H]23)OCO4)cc(OC)c1O` (stereo partly drawn): the growth inhibition in experiment [1] (setting [7]) was 96% (active); in experiment [1] (setting [8]), 97% (active); in experiment [1] (at 50.0 µM), 85% (active); in experiment [2] (setting [7]), 96% (active); in experiment [2] (setting [8]), 98% (active); in experiment [2] (at 50.0 µM) it was 90.7% (active). The growth inhibition is 28% in experiment [3] (setting [7]); 97% (active) in experiment [3] (setting [8]); 88.5% (active) in experiment [3] (at 50.0 µM); 33% in experiment [4] (setting [7]); 90% (active) in experiment [4] (setting [8]); 88.8% (active) in experiment [4] (at 50.0 µM). Besides, the growth inhibition in experiment [5] (setting [7]) is 21%; in experiment [5] (setting [8]), 93% (active); in experiment [5] (at 50.0 µM) it was 87.7% (active); in experiment [6] (setting [7]), 94% (active); in experiment [6] (setting [8]), 97% (active); in experiment [6] (at 50.0 µM), 87% (active).
As for `CCCCCCCCN=C(N)c1ccc(C(=O)OCC2CCCCC2)cc1`, the growth inhibition in experiment [1] (setting [7]) is 98% (active); in experiment [1] (setting [8]), 99% (active); in experiment [1] (at 50.0 µM), 99.6% (active); in experiment [2] (setting [7]) it was 99% (active); in experiment [2] (setting [8]), 100% (active); in experiment [2] (at 50.0 µM) it was 99.7% (active). For the same molecule, the growth inhibition was 99% (active) in experiment [3] (setting [7]); 99% (active) in experiment [3] (setting [8]); 99.7% (active) in experiment [3] (at 50.0 µM); 98% (active) in experiment [4] (setting [7]); 99% (active) in experiment [4] (setting [8]); 99.5% (active) in experiment [4] (at 50.0 µM). Further, the growth inhibition is 98% (active) in experiment [5] (setting [7]); 100% (active) in experiment [5] (setting [8]); 99.6% (active) in experiment [5] (at 50.0 µM); 100% (active) in experiment [6] (setting [7]); 100% (active) in experiment [6] (setting [8]); 99.7% (active) in experiment [6] (at 50.0 µM).
As to `C=C1C(=O)O[C@@H]2C[C@]3(C)CC[C@]4(C)[C@H](CC[C@@H]5[C@@]6(C)CCC(=O)C(C)(C)[C@@H]6CC[C@]54C)[C@H]3[C@H]12`, the growth inhibition in experiment [1] (setting [7]) was 3%; in experiment [1] (setting [8]) it was 4%; in experiment [1] (at 50.0 µM), -14.1%; in experiment [2] (setting [7]), 18%; in experiment [2] (setting [8]), 24%; in experiment [2] (at 50.0 µM), -16.9%. The growth inhibition in experiment [3] (setting [7]) was 5%; in experiment [3] (setting [8]), 11%; in experiment [3] (at 50.0 µM), -9.1%; in experiment [4] (setting [7]), -3%; in experiment [4] (setting [8]), -1%; in experiment [4] (at 50.0 µM), 6.1%. The growth inhibition in experiment [5] (setting [7]) was 4%; in experiment [5] (setting [8]), -1%; in experiment [5] (at 50.0 µM), -10.7%; in experiment [6] (setting [7]), -2%; in experiment [6] (setting [8]), 4%; in experiment [6] (at 50.0 µM), -18.9%.
